Reference: PMC5540273 (PLoS ONE, 2017)

Columns and labels:
Settings in all cases: concentration: 1 μM, replicates: in singlicate; n = 1
MLK1 = test system: T1, MLK1
T1 construct: gene MAP3K9

MLK2 = test system: MLK2
MLK3 = test system: MLK3
MRCKA = test system: MRCKA
MRCKB = test system: T2, MRCKB
T2 construct: gene CDC42BPB

MST1R = test system: MST1R
MST1 = test system: T3, MST1
T3 construct: gene STK4

MST2 = test system: T4, MST2
T4 construct: gene STK3

MST3 = test system: T5, MST3
T5 construct: gene STK24

MST4 = test system: MST4
MTOR = test system: MTOR
MUSK = test system: MUSK
MYLK2 = test system: MYLK2
MYLK4 = test system: MYLK4
MYLK = test system: MYLK
MYO3A = test system: MYO3A
MYO3B = test system: MYO3B
NDR1 = test system: T6, NDR1
T6 construct: gene STK38

NDR2 = test system: NDR2
NEK10 = test system: NEK10
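Note: KINOMEscan kinase panel screen.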

Row | SMILES | %Inh (MLK1) | %Inh (MLK2) | %Inh (MLK3) | %Inh (MRCKA) | %Inh (MRCKB) | %Inh (MST1R) | %Inh (MST1) | %Inh (MST2) | %Inh (MST3) | %Inh (MST4) | %Inh (MTOR) | %Inh (MUSK) | %Inh (MYLK2) | %Inh (MYLK4) | %Inh (MYLK) | %Inh (MYO3A) | %Inh (MYO3B) | %Inh (NDR1) | %Inh (NDR2) | %Inh (NEK10)
1 | CNc1nccc(-c2ccc3c(N)n[nH]c3c2)n1 [GSK2206003] | 4% | 0% | 10% | 0% | 0% | 10% | 30% | 0% | 13% | 0% | 11% | 3% | 60% | 97.1% | 68% | 53% | 0% | 24% | 9% | 29%
2 | O=C(O)C(F)(F)F.O=c1[nH]ccc2nc(N[C@@H]3CCNC3)nc(Nc3cc(Cl)cc(Cl)c3)c12 [GSK2188764] | 95.7% | 0% | 88% | 24% | 35% | 11% | 86% | 80% | 85% | 91.1% | 9% | 3% | 50% | 36% | 92.4% | 59% | 0% | 82% | 68% | 81%
3 | NCCC(NC(=O)c1cc(Br)c(-c2ccnc3[nH]ccc23)s1)c1ccccc1.O=C(O)C(F)(F)F.O=C(O)C(F)(F)F (centres unmarked) [GSK1307810] | 0% | 0% | 0% | 86% | 99.1% | 29% | 0% | 4% | 11% | 23% | 12% | 11% | 8% | 99.9% | 34% | 0% | 0% | 96.7% | 96.7% | 9%
4 | CCNc1nccc(-c2c(-c3ccc(F)cc3)ncn2C2CCN(C)CC2)n1 | 0% | 7% | 0% | 0% | 0% | 0% | 0% | 38% | 21% | 0% | 0% | 97.7% | 0% | 0% | 0% | 5% | 0% | 3% | 5% | 0%
5 | Cc1cccc(Nc2nc(NCCN)ncc2C(N)=O)c1 [GSK1292139] | 85% | 0% | 61% | 2% | 0% | 14% | 35% | 38% | 23% | 23% | 12% | 6% | 5% | 94.3% | 8% | 5% | 0% | 21% | 25% | 47%
6 | Cn1cc(-c2ccc3c(c2)CCN3C(=O)Cc2cc(F)cc(C(F)(F)F)c2)c2c(N)ncnc21 [GSK2635225] | 78% | 42% | 72% | 5% | 0% | 19% | 39% | 10% | 0% | 0% | 35% | 28% | 27% | 1% | 12% | 42% | 0% | 25% | 13% | 6%
7 | Fc1cc(Cl)ccc1Nc1ccnc2cc(-c3ccc(CN4CCOCC4)o3)ccc12 [GW560109] | 2% | 0% | 0% | 13% | 0% | 0% | 0% | 0% | 0% | 0% | 1% | 0% | 8% | 1% | 47% | 0% | 1% | 0% | 0% | 0%
8 | COc1ccc(C)c(Nc2ccnc(Nc3ccc(-c4cnc[nH]4)cc3)n2)c1.Cl [GW784041] | 30% | 12% | 0% | 20% | 5% | 0% | 23% | 38% | 17% | 0% | 0% | 0% | 7% | 0% | 18% | 11% | 27% | 22% | 0% | 0%
9 | Nc1ncc(-c2cn[nH]c2)c2scc(-c3ccc4c(c3)CCN4C(=O)Cc3ccccc3)c12 [GSK2593067] | 16% | 0% | 32% | 0% | 0% | 27% | 99.4% | 14% | 0% | 20% | 4% | 64% | 69% | 17% | 4% | 6% | 0% | 0% | 0% | 22%
10 | Cc1ccc(NC(=O)c2cccc(N3CCCCC3)c2)cc1-c1ccc(C(=O)NCC2CC2)cc1 [GSK1917008] | 0% | 17% | 12% | 17% | 0% | 37% | 13% | 34% | 13% | 1% | 14% | 1% | 9% | 9% | 17% | 0% | 12% | 0% | 0% | 0%
11 | CN(C)c1ncnc2nc[nH]c12 [SKF-31736] | 0% | 0% | 0% | 11% | 0% | 0% | 0% | 0% | 19% | 1% | 54% | 14% | 0% | 30% | 0% | 0% | 0% | 35% | 24% | 21%
12 | COc1cccc(C2=C(Nc3cccc(O)c3)C(=O)NC2=O)c1 [SB-390771] | 21% | 0% | 4% | 18% | 0% | 0% | 13% | 12% | 0% | 7% | 38% | 0% | 0% | 6% | 27% | 17% | 0% | 18% | 0% | 67%
13 | COc1cccc(NC(=O)NCCNc2ccnc(Nc3ccc(F)cc3)n2)c1 [GSK1379879] | 0% | 0% | 0% | 34% | 3% | 37% | 0% | 15% | 0% | 0% | 32% | 5% | 0% | 0% | 16% | 22% | 0% | 18% | 0% | 0%
14 | COC(=O)Nc1nc2ccc(Oc3ccc(CC(=O)Nc4cc(C(F)(F)F)ccc4F)cc3)cc2[nH]1 [GW680903] | 0% | 0% | 0% | 39% | 0% | 34% | 0% | 0% | 4% | 0% | 26% | 95.5% | 0% | 0% | 10% | 12% | 0% | 0% | 0% | 21%
15 | O=C(Nc1n[nH]c2nc(-c3ccccc3)ccc12)C1CC1 [SB-708999] | 0% | 11% | 5% | 8% | 0% | 0% | 3% | 0% | 3% | 41% | 0% | 13% | 86% | 11% | 30% | 25% | 0% | 0% | 13% | 0%
16 | CN(c1ccc(NC(=O)Nc2cccc(Cl)c2)cc1)c1ccnc(N)n1.Cl [GW830707] | 0% | 7% | 0% | 0% | 17% | 22% | 0% | 11% | 0% | 16% | 13% | 72% | 0% | 6% | 0% | 3% | 36% | 10% | 25% | 1%
17 | COc1cccc2c(-c3ccncc3)c(-c3ccc(F)cc3)nn12 [GW468513] | 0% | 1% | 4% | 60% | 67% | 15% | 31% | 0% | 0% | 0% | 20% | 21% | 0% | 0% | 12% | 4% | 0% | 8% | 0% | 0%
18 | CSc1ccc(NC2=C(c3ccc(Cl)cc3)C(=O)NC2=O)cc1 [SB-317658] | 0% | 4% | 0% | 0% | 0% | 33% | 29% | 45% | 0% | 6% | 0% | 34% | 10% | 24% | 0% | 18% | 20% | 9% | 9% | 14%
19 | O=C(Nc1n[nH]c2nc(-c3ccccc3O)ccc12)C1CC1 [SB-711880] | 0% | 0% | 0% | 4% | 0% | 10% | 0% | 16% | 0% | 20% | 16% | 0% | 85% | 0% | 28% | 36% | 1% | 6% | 0% | 0%
